The structures appear in SMILES notation. Active and inactive are the calls of the source. Unless noted, the rule behind the calls is not given here.

A short description of assay [1]: resazurin metabolic signal in HepG2 cells – cell-based, resazurin fluorescence, 24 h, PK04 Diversity Set, profiling panel (AID 1172). The settings on record: HepG2 viability, higher = more signal. For orientation: Alamar Blue is a resazurin reagent that responds to reducing activity.
Assay [2] in a line: budding yeast growth changes without added modifier – OD600, strain BY4716, 24 h, basal condition, primary screen (AID 1173). The settings on record: S. cerevisiae BY4716 growth, OD600, 24 h; higher = more signal, called active from +8 up or from −8 down.
Assay [3] can be described thus: viability profiling in MM1S myeloma cells – cell-based, resazurin fluorescence, basal, 24 h, PK04 Diversity Set, profiling panel (AID 1174).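 Note: MM1S multiple myeloma cell line.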 The settings on record: higher = more signal, called active from +8 up or from −8 down.
In assay [4] the target is Dihydroorotate dehydrogenase (quinone), mitochondrial (Plasmodium falciparum (isolate 3D7)) (UniProt Q08210). Description: inhibition of P. falciparum DHODH – biochemical, C-terminal His tag, absorbance 600 nm, primary screen (AID 1175).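 Note: recombinant parasite enzyme with a five histidine tag at its C terminus.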 The settings on record: PfDHODH enzyme, DCIP absorbance 600 nm; higher = more signal, called active from +8 up or from −8 down.
Assay [5] in a line: inhibition of PAO1 biofilm formation – strain PAO1, LB-PBS medium, absorbance 600 nm, primary screen (AID 1176). The settings on record: P. aeruginosa PAO1 growth/biofilm, A600, 12 h; higher = more signal.
The nature of assay [6]: growth modulation of vineyard yeast isolate – strain RM11-1a, OD600, basal, 24 h, primary screen (AID 1177).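 Note: cultures grown under basal conditions with no added stressor.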 The settings on record: S. cerevisiae RM11-1a growth, OD600, 24 h; higher = more signal, called active from +8 up or from −8 down.
Assay [7] can be described thus: growth of efflux-deficient E. coli DRC39 – strain DRC39, OD650, 24 h, E. coli filamentation inducers, primary screen (AID 1178).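 Note: growth measured as culture turbidity by optical density at 650 nm.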 The settings on record: E. coli DRC39 acrAB, higher = more signal, called active from +8 up or from −8 down.
Assay [8] in a line: growth of efflux-deficient E. coli DRC39 – strain DRC39, OD650, 48 h, E. coli filamentation inducers, primary screen (AID 1179).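 Note: screen aims at cell division blockers that make cells filament.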 The settings on record: E. coli DRC39 delta-acrAB growth, higher = more signal, called active from +8 up or from −8 down.
Assay [9] can be described thus: viability profiling in RPMI8226 myeloma cells – cell-based, resazurin fluorescence, basal, 24 h, PK04 Diversity Set, profiling panel (AID 1180).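 Note: RPMI8826 multiple myeloma cell line at 5000 cells per well.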 The settings on record: higher = more signal.
In assay [10] the target is E3 ubiquitin-protein ligase XIAP (Homo sapiens) (UniProt P98170). Description: small molecules binding XIAP protein – biophysical, small-molecule microarray, fluorescence 635 nm, primary screen (AID 1181).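 Note: score merges 667 nm emission and signal to noise over triplicate slides.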 The settings on record: higher = more signal.
The subject of assay [11] is XIP peptide (Xip251-270) binding. Description: XIP fragment 251-270 binding compounds – biochemical, small-molecule microarray, fluorescence 635/667 nm, 0.1 µg/mL protein, primary screen (AID 1182). The settings on record: fluorescent protein binding, 635 nm, higher = more signal, called active from +8 up or from −8 down.
The subject of another assay is XIP peptide (Xip251-270). In words: compounds binding XIP fragment 251-270 – biochemical, small-molecule microarray, fluorescence 635/667 nm, 0.5 µg/mL protein, primary screen (AID 1183). The settings on record: fluorescence 635 nm, higher = more signal.
Assay [12] in a line: blood-stage malaria parasite viability loss – strain 3D7, DAPI fluorescence, 100 nL, primary screen (AID 1184).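 Note: parasites grown inside human red blood cells in medium with human serum.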 The settings on record: P. falciparum 3D7 growth, 3 d, higher = more signal.
Assay [13] concerns the target Homeobox protein Hox-A13 (Mus musculus) (UniProt Q62424). Description: disruptors of Hoxa13 oligonucleotide interaction – biochemical, fluorescence polarization, labeled oligonucleotide, primary screen (AID 1185). The settings on record: Hoxa13:DNA binding, 15 min, higher = more signal, called active from +8 up or from −8 down.
Assay [14] can be described thus: blockers of DNA damage checkpoint Chk1 activation – imaging, HeLa, hydroxyurea, phospho-Chk1 antibody, percent positive cells, primary screen (AID 1186). The settings on record: hydroxyurea-induced phospho-Chk1 immunofluorescence imaging, higher = more signal.
The nature of assay [15]: blockers of DNA damage checkpoint Chk1 activation – imaging, HeLa, hydroxyurea, phospho-Chk1 nuclear intensity, primary screen (AID 1187). The settings on record: hydroxyurea-induced phospho-Chk1 immunofluorescence imaging, higher = more signal.

E3 ubiquitin-protein ligase XIAP (Homo sapiens), sequence (P98170 whole entry, looked up, the tested form may be a part): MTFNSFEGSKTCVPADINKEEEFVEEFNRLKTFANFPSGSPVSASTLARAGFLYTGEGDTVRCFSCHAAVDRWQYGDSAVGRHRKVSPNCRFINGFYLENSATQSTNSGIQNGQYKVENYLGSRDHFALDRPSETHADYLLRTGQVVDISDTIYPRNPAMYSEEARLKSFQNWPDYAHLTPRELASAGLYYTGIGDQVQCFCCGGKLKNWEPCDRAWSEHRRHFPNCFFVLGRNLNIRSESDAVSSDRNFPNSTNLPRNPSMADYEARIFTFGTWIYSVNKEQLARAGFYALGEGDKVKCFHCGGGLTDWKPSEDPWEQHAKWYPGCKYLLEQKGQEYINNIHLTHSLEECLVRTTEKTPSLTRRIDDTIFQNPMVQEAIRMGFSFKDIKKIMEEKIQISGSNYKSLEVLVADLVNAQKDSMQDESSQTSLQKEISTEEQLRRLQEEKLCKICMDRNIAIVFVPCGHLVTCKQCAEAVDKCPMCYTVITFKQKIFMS
Homeobox protein Hox-A13 (Mus musculus), sequence (Q62424 whole entry, looked up): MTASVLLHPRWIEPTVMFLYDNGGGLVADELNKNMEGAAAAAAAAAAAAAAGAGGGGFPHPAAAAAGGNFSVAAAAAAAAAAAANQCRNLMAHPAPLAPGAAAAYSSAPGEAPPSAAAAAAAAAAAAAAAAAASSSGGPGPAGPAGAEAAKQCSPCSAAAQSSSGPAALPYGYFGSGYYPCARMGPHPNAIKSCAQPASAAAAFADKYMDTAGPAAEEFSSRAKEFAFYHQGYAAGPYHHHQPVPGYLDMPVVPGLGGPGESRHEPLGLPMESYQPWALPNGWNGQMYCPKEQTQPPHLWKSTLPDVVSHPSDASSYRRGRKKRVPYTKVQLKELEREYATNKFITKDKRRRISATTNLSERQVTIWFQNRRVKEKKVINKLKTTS
Dihydroorotate dehydrogenase (quinone), mitochondrial (Plasmodium falciparum (isolate 3D7)), sequence (Q08210 whole entry, looked up): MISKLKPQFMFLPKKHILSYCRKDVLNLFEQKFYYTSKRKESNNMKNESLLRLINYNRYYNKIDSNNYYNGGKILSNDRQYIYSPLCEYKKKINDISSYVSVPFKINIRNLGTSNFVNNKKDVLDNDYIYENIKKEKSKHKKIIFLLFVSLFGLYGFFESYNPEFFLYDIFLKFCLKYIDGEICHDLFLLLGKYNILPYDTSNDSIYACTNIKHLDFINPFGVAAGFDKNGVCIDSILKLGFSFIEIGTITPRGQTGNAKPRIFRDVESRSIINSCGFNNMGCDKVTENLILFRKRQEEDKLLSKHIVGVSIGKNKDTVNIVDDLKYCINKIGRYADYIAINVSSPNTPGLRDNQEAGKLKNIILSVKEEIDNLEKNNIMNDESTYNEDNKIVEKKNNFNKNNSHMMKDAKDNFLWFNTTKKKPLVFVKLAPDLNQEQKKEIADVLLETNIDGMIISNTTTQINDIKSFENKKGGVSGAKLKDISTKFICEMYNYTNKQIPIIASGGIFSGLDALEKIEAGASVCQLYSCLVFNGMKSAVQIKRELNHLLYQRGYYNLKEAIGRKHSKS

Regarding `OCCCC1=CC(c2ccc(CN3CCCC3)cc2)N(Cc2cc3c(cc2Br)OCO3)CC1` (centres undefined), the z-score in [1] was 0.195; in assay [2], -0.538 (inactive); in [3], 0.163 (inactive); in assay [5], 0.485 (inactive); in [6] it was 0.622 (inactive); in assay [7], 0.243 (inactive). The z-score is 0.149 (inactive) in [8]; -0.343 in assay [9]; -3.05 in [12]; -2.68 (inactive) in [13]; 0.905 (inactive) in assay [14]; 0.629 (inactive) in [15]. Besides, the composite z-score was 0.198 (inactive) in assay [4], -0.0513 in assay [10], -0.265 (inactive) in [11] and -0.3 in the assay on XIP peptide (Xip251-270).

With `C[N+](C)(C)CCCCCCNC(=O)[C@@H]1C[C@@H]2C(=O)N3CCC[C@H]3C(=O)N2[C@@H]1c1ccc(O)cc1`, the z-score in assay [1] was 1.4; in assay [2] it was -0.827 (inactive); in [3] it was 1.02 (inactive); in assay [5], -0.984 (inactive); in [6], -0.0176 (inactive); in [7], 0.0464 (inactive). The z-score in assay [8] is -0.207 (inactive); in assay [9], 0.441; in assay [12], 0.0301; in assay [13] it was -1.82 (inactive); in assay [14] it was -0.265 (inactive); in assay [15], 0.127 (inactive). For the same compound, the composite z-score in [4] was -1.53 (inactive); in [10], -0.169; in [11], 0.45 (inactive); with XIP peptide (Xip251-270), 0.723.

Take `Cc1ccc(N2C(=O)c3ccccc3[C@@H](C(=O)NCCCN(C)C)[C@@H]2c2ccc(CO)cc2)nc1`: the z-score in assay [1] is 0.258; in assay [2] it was -0.957 (inactive); in [3] it was -0.252 (inactive); in assay [5], -0.397 (inactive); in assay [6], -0.64 (inactive); in assay [7], -0.152 (inactive). Further, the z-score was 0.327 (inactive) in assay [8]; 0.262 in [9]; -0.235 in [12]; -2.34 (inactive) in assay [13]; 0.026 (inactive) in [14]; -0.303 (inactive) in [15]. The composite z-score is -0.746 (inactive) in assay [4], -0.102 in assay [10], 1.9 (inactive) in assay [11] and 0.148 in the assay with XIP peptide (Xip251-270).

`C#Cc1cc2ccccc2oc1=O`: the z-score in assay [1] is 0.236; in assay [2] it was -5.07 (inactive); in [3], -1.05 (inactive); in [5] it was -0.0322 (inactive); in [6], -0.874 (inactive); in assay [7] it was -1.46 (inactive). Moreover, the z-score in [8] is -1.25 (inactive); in assay [9], -1.14; in assay [12] it was -0.744; in assay [13], -1.51 (inactive); in assay [14] it was 0.318 (inactive); in [15] it was -0.6 (inactive). Also, the composite z-score in [4] was -0.748 (inactive); in assay [10] it was -0.172; in assay [11], 0.151 (inactive); in the assay with XIP peptide (Xip251-270), 0.35.

On to `C=CCC(OC(C)=O)[C@@H]1[C@@H](N(Cc2cc3ccccc3o2)C(=O)Cc2ccc(F)cc2)c2cc(OCCCO)ccc2N1C(=O)Cc1ccc2ccccc2c1` (some centres undefined), for which the z-score in assay [1] was 0.278; in assay [2], -0.0417 (inactive); in assay [3], 0.72 (inactive); in assay [5] it was 0.526 (inactive); in assay [6], -0.146 (inactive); in assay [7], -1 (inactive). The z-score in assay [8] was -0.861 (inactive); in assay [9], 0.189; in assay [12], 0.694; in [13], -1.9 (inactive); in assay [14], 0.725 (inactive); in assay [15] it was 0.113 (inactive). In addition, the composite z-score in [4] is -13.4 (active); in [10] it was 0.109; in [11], -0.0865 (inactive); in the assay on XIP peptide (Xip251-270), -0.507.

As to `CCOC(=O)C=Cc1cccc(C)c1O`, the z-score in [1] was -0.156; in assay [2] it was -10.7 (active); in assay [3], -0.753 (inactive); in assay [5] it was 0.0236 (inactive); in assay [6] it was -4.67 (inactive); in assay [7], 0.0457 (inactive). The z-score was -0.944 (inactive) in assay [8]; -0.529 in [9]; -1.44 in assay [12]; 0.534 (inactive) in [13]; -0.193 (inactive) in assay [14]; 0.0058 (inactive) in [15]. The composite z-score in [4] is -0.892 (inactive); in assay [10], 0.0533; in assay [11] it was 2.79 (inactive); with XIP peptide (Xip251-270), 0.159.

Regarding `COC(=O)[C@]1(CCS(=O)(=O)c2ccccc2)N=C(c2ccc(OCCCO)cc2)O[C@@H]1c1ccccc1N=[N+]=[N-]`, the z-score in assay [1] was -1.28; in assay [2], 0.141 (inactive); in assay [3] it was -3.19 (inactive); in [5] it was 0.963 (inactive); in assay [6], 2.53 (inactive); in [7], 0.548 (inactive). Moreover, the z-score was -0.718 (inactive) in assay [8]; -2.26 in [9]; -2.36 in assay [12]; -3.34 (inactive) in assay [13]; -0.265 (inactive) in assay [14]; -0.364 (inactive) in assay [15]. Also, the composite z-score in [4] was 1.02 (inactive); in [10], -0.0502; in assay [11], 1.48 (inactive); in the assay with XIP peptide (Xip251-270) it was 0.836.

On to `CN1C(=O)C2C=CC(C(O)c3cccn3C)N(Nc3ccc([N+](=O)[O-])cc3[N+](=O)[O-])C2C1=O` (centres undefined), for which the z-score in [1] was -0.929; in assay [2], 1.1 (inactive); in assay [3], -1.76 (inactive); in assay [5], 0.667 (inactive); in assay [6], 0.407 (inactive); in assay [7], -0.314 (inactive). Also, the z-score is -0.119 (inactive) in [8]; -1.34 in [9]; 0.69 in assay [12]; -5.85 (inactive) in [13]; 0.769 (inactive) in assay [14]; 0.127 (inactive) in assay [15]. For the same compound, the composite z-score in [4] was -0.145 (inactive); in assay [10] it was -0.354; in assay [11], -0.438 (inactive); in the assay with XIP peptide (Xip251-270), -0.564.

On to `O=C1OCCC=C[C@H]2OC34C=CCN(c5ccc6ccccc6c5)C(=O)[C@H]3N(CCCO)C(=O)[C@@H]4C12` (some centres undefined), for which the z-score was -0.0412 in [1]; -0.129 (inactive) in assay [2]; -0.284 (inactive) in assay [3]; -0.385 (inactive) in [5]; 0.393 (inactive) in assay [6]; -0.127 (inactive) in assay [7]. Besides, the z-score was -0.611 (inactive) in assay [8]; -0.496 in [9]; -1.83 in assay [12]; -2.31 (inactive) in assay [13]; -0.292 (inactive) in assay [14]; -0.64 (inactive) in assay [15]. Also, the composite z-score in [4] was -0.286 (inactive); in [10], 0.158; in assay [11], -0.725 (inactive); with XIP peptide (Xip251-270), -0.617.
